# Data from PubChem BioAssay (NCATS).
# Results filed as inconclusive are left out. Active and inactive are the calls of the source. Calls follow the shape of the dose curve; as a rule, active = well fitted cell-killing curve with a large enough effect; inconclusive = small, poorly fitted or top-dose-only effect; inactive = flat fitted curve, though single readings scatter.
# Experiment: Cellular viability qHTS for adrenocortical cancer (ACC) cell line SW-13 (AID 1963989); also: nearly all actives have a fitted effect of over 65% in size;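 as to activity (max response): cells grown in serum-free medium with ITS supplement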
# Settings: SW-13 ACC cells viability, CellTiter-Glo, 48 h; activity (max response): stronger effect = lower value
# Procedure, shortened: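 Here, serum-free SW-13 cultures were dosed up to 46 uM. Following 48 h, ATP-dependent luminescence (CellTiter-Glo) reported viable cells, and logistic modeling produced IC50 values.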
# % is scaled to controls: 0 for no effect and ±100 for the full control effect; potency is read from the fitted curve at half-maximal effect.
Structure (SMILES),activity (max response),Potency
CC(C)c1c(-c2ccccc2)nc2c(C#N)c[nH]n2c1=O,-8.31% (inactive),–
CC(=O)Nc1ccc(OCC(O)CNC(C)C)cc1 (stereo not given),9.26% (inactive),–
CCc1nn(CCCN2CCN(c3cccc(Cl)c3)CC2)c(=O)n1CCOc1ccccc1,–,14.6 µM (active)
COc1ccc(Oc2cc(NCCC(F)(F)F)c3ncc(-c4ccc(C(=O)NC5CC5)c(C)c4)n3n2)c(F)c1F,-17.7% (inactive),–
CC1Cc2ccccc2N1C(=O)Cc1nc(N2CCOCC2)cc(=O)[nH]1 (stereo not given),-14.8% (inactive),–
CCOC(=O)C(=O)CCc1ccccc1,6.65% (inactive),–
CCCC(C(=O)OCCN(CC)CC)(c1ccccc1)c1ccccc1,–,20.6 µM (active)
Nc1ccc(S(=O)(=O)Nc2ccccc2)cc1,5.64% (inactive),–
CC(CC1c2ccccc2CCc2ccccc21)CN(C)C (stereo not given),-20.3% (inactive),–
CN1CCN(C2=Nc3ccccc3Oc3ccc(Cl)cc32)CC1,-13.7% (inactive),–
Cc1nc2c([nH]1)c(=O)n(C)c(=O)n2Cc1ccco1,-2.81% (inactive),–
Cc1c(Cl)cccc1Nc1ccccc1C(=O)O,-8.75% (inactive),–
C=C1/C(=C/C=C2\CCCC3(C)[C@@H]([C@H](C)/C=C/C=C/C(O)(CC)CC)CC[C@@H]23)C[C@@H](O)C[C@@H]1O (stereo not given in full),-11% (inactive),–
C/C(O)=C(\C#N)C(=O)Nc1ccc(C(F)(F)F)cc1,-8.43% (inactive),–
CC(=O)OC/C=C(C)/C=C/C=C(C)/C=C/C1=C(C)CCCC1(C)C,4.17% (inactive),–
Cc1ccc(-c2nn(C(C)(C)CNC(=O)c3ccncc3)c3ncnc(N)c23)cc1,–,8.91 µM (active)
O=C1C(CCS(=O)c2ccccc2)C(=O)N(c2ccccc2)N1c1ccccc1 (stereo not given),7.53% (inactive),–
N#Cc1ccc(N(Cc2ccc(Br)cc2)n2cnnc2)cc1,-0.886% (inactive),–
CC[N+](CC)(CCNC(=O)C(=O)NCC[N+](CC)(CC)Cc1ccccc1Cl)Cc1ccccc1Cl,-1.37% (inactive),–
O=c1c(-n2ccnn2)c[nH]n1-c1cc(N2CCOCC2)ncn1,-5.69% (inactive),–

Structure (SMILES),activity (max response),Potency
C[C@H](NC(=O)[C@H]1NCC[C@@H]1O)c1ccc(-c2noc(CCC3CCCC3)n2)cc1,-20.3% (inactive),–
CC(C)(C)CC(=O)OCC(=O)[C@@]1(O)CC[C@H]2[C@@H]3CCC4=CC(=O)C=C[C@]4(C)[C@H]3[C@@H](O)C[C@@]21C,-10.9% (inactive),–
O=C(CS)Nc1ccccc1,-14.1% (inactive),–
CCN(CC)CCOC(=O)C(c1ccccc1)c1ccccc1,0.334% (inactive),–
CCc1c(C)[nH]c2c1C(=O)C(CN1CCOCC1)CC2 (stereo not given),7.75% (inactive),–
O=C(NO)C1(CS(=O)(=O)c2ccc(Oc3ccc(Cl)cc3)cc2)CCOCC1,–,25.1 µM (active)
C[C@@H]1C[C@H]2[C@@H]3CCC4=CC(=O)C=C[C@]4(C)[C@@]3(F)[C@@H](O)C[C@]2(C)[C@H]1C(=O)CO,1.09% (inactive),–
C[C@H](Nc1ncnc2nc[nH]c12)c1cc2ccc(F)cc2nc1-c1ccccn1,-8.13% (inactive),–
Nc1ccc(S(=O)(=O)Nc2ccc(Cl)nn2)cc1,1.77% (inactive),–
C/C=C/CC(C)C(O)C1C(=O)NC(CC)C(=O)N(C)CC(=O)N(C)C(CC(C)C)C(=O)NC(C(C)C)C(=O)N(C)C(CC(C)C)C(=O)NC(C)C(=O)NC(C)C(=O)N(C)C(CC(C)C)C(=O)N(C)C(CC(C)C)C(=O)N(C)C(C(C)C)C(=O)N1C (stereo not given),-11.5% (inactive),–
C[C@]12CC[C@H]3[C@@H](CCC4=CC(=O)CC[C@@]43C)[C@@H]1CC[C@@H]2C(=O)CO,-8.44% (inactive),–
c1ccc(-c2ccc(C(c3ccccc3)n3ccnc3)cc2)cc1 (stereo not given),–,18.4 µM (active)
C[C@H](CS)C(=O)N1CCC[C@H]1C(=O)O,-1.14% (inactive),–
O=C1S/C(=C\c2ccc(OCc3cccc(B(O)O)c3)cc2)C(=O)N1Cc1ccc(F)cc1,-17.7% (inactive),–
Cc1ccc2c(c1)c1c3n2CCNC3CCC1 (stereo not given),-5.85% (inactive),–
O=C(NC1CCN(CCc2c[nH]c3ccccc23)CC1)c1ccccc1,-18.1% (inactive),–
CN1CCCCC1CCN1c2ccccc2Sc2ccc(S(C)=O)cc21 (stereo not given),-6.63% (inactive),–
NC(=O)C(=O)N/N=C/c1ccc([N+](=O)[O-])o1,-15.1% (inactive),–
CN1CCC(OC(c2ccccc2)c2ccccc2)CC1,0.851% (inactive),–
CC1CC(=O)NN=C1c1ccc(NCC(C)(C)NCC(O)COc2cc(Cl)ccc2C#N)cc1 (stereo not given),-8.94% (inactive),–
